For 51 compounds, Percent Effect results are on record in ChEMBL document CHEMBL3988442, “University of Dundee, Small-Polar-MMV Screening Library” (2021).

In assay [1] the target is T1, Aspartate--tRNA(Asp/Asn) ligase (Mycobacterium tuberculosis (strain ATCC 25618 / H37Rv)) (UniProt P9WFW3). Also: in the data most compounds retested in dose-response had high values.
T1 sequence (whole entry): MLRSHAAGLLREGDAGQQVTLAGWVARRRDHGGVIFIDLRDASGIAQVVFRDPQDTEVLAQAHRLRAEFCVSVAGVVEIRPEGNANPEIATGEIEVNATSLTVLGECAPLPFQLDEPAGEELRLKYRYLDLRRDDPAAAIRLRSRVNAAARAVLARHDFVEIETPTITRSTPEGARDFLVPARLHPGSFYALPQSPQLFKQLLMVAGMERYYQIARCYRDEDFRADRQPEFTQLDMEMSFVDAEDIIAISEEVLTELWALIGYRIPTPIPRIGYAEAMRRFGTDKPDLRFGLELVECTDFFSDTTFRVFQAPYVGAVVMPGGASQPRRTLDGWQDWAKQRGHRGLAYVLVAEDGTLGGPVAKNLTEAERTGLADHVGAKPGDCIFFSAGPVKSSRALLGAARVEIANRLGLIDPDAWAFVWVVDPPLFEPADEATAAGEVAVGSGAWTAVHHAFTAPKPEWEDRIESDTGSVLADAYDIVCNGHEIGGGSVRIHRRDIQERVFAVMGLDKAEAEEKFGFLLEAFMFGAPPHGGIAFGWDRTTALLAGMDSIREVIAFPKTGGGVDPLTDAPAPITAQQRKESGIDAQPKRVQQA
The experiment in a line: Assay for Asp RNA synthetase-1 from Mycobacterium tuberculosis. It is filed as functional. Set-up: scale not given: direction of the effect not stated beside the values. The settings on record: 30 µM.

The target in assay [2] is Shiga toxin 2 (Escherichia coli O157:H7) (UniProt P09385+P09386). Description: E. coli 0.157:H7 Shiga Toxin SOP - stx2 screening assay. It is filed as functional. Set-up: scale not given: direction of the effect not stated beside the values. The settings on record: 30 µM.

SMILES strings stand for the structures.

With `O=C(NCCC(=O)N1CCCC1)c1nn(-c2ccccc2F)cc1O`, the figures for the Percent Effect in assay [1] and in assay [2] were -3.29% and -59.6%, respectively.
Consider `O=C(NCCCNc1ccccc1)c1scnc1Cl`, for which the Percent Effect in assay [1] is -0.926%; in assay [2], -10.4%.
Consider `Cn1cnc2c1C(COCC1CCOCC1)CN(C1CCOCC1)C2` (configuration not stated), for which the figures for the Percent Effect in assay [1] and in assay [2] were 3.46% and -20.2%, respectively.
For `NC(=O)C1CN(Cc2c[nH]cn2)CCN(C2CCOCC2)C1` (configuration not stated), the Percent Effect in assay [1] is -0.938%; in assay [2] it was -0.548%.
For `CC(=O)c1cccc(NC(=O)CN2CCCCC2C2OCCO2)c1` (configuration not stated) the same measures were 1.76% and -1.62%.
Taken in the same sequence, the figures for `COc1cccc(N2CCN(C(=O)C(O)c3cccc(Cl)c3)CC2=O)c1` (configuration not stated) were 0.569% and -24.2%.
Taken in the same sequence, the figures for `N#Cc1cccc(NC(=O)N[C@H](CO)c2ccccc2)c1` were 3.31% and -24.6%.
In the case of `CN(CC(=O)N1CCCC1Cn1cccn1)c1cnccn1` (configuration not stated), the Percent Effect was -1.26% in assay [1] and -0.699% in assay [2].
As to `Cc1ncccc1O[C@H]1CCN(C(=O)c2cccs2)CC[C@@H]1O`, the values for the Percent Effect in assay [1] and in assay [2] were 4.9% and 6.92%, respectively.
Taken in the same sequence, the figures for `O=C(C1CCC1)N1CCN(C(=O)c2cnccn2)[C@H]2CS(=O)(=O)C[C@H]21` were -2.93% and -12.2%.
On to `Cn1cnc2c1C(COCc1ccccc1)N(Cc1ccncc1)CC2` (configuration not stated), for which the Percent Effect is 2.91% in assay [1] and -1.07% in assay [2].
Taken in the same sequence, the figures for `CCn1cc(S(=O)(=O)N(C)Cc2c(Br)cnn2CC)c(C)n1` were 3.54% and 13.9%.
As for `COc1ccc(CNCc2ccnc(N3CCOCC3)c2)cc1OC`, the Percent Effect in assay [1] is -2.66%; in assay [2], -52.5%.
Turning to `COCC(=O)NC1CC2(CCN(Cc3ccco3)CC2)c2ccccc21` (configuration not stated), the Percent Effect in assay [1] is 5.52%; in assay [2] it was -5.13%.
Take `Cc1cnn(C2CN(CC(=O)NCc3ccccn3)C2)c1`: the Percent Effect worked out at 5% in assay [1] and 21.1% in assay [2].
Taken in the same sequence, the figures for `CNc1nc2c(c(C(=O)N3CCCC3)n1)CN(Cc1nccn1C)CC2` were 1.96% and -4.2%.
Take `COC(=O)c1ccoc1COC(=O)CCc1ccc(OC)c(OC)c1`: the Percent Effect in assay [1] was -3.44%; in assay [2], 0.432%.
On to `CCOc1ccc(-c2ccnc(CC)n2)cc1C(=O)O`, for which the Percent Effect is -3.09% in assay [1] and 0.242% in assay [2].
In the case of `CC(=O)N1CCCCC1c1nc(N)ncc1-c1ccccc1` (configuration not stated), the Percent Effect in assay [1] came to 5.78%; in assay [2], 4.38%.
With `Cn1cc(N2CCC3(CCN(Cc4nccs4)C3)C2=O)cn1` (configuration not stated), the Percent Effect was -0.749% in assay [1] and -2.2% in assay [2].
For `Cc1nc(CN2CCC3(CC2)NC(=O)CC3c2ccccc2)cs1` (configuration not stated) the same measures were -5.35% and 7.78%.
For `Cc1cc(CN2CCOCS2(=O)=O)ccc1F` the same measures were 1.64% and 3.93%.
Consider `OC1CCN(Cc2cc3c(cc2Br)OCCO3)CC1`, for which the Percent Effect in assay [1] is 2.56%; in assay [2], -8.4%.
Turning to `Cc1cc(C)n(-c2cncc(N3CCN(C(=O)C(C)(C)C)CC3)n2)n1`, the Percent Effect was 0.549% in assay [1] and -19.9% in assay [2].
In the case of `CCn1cc(CN2CC3CCCN3C[C@H]2C)c(C)n1` (some centres not stated), the Percent Effect in assay [1] is 1.26%; in assay [2], -7.87%.
Taken in the same sequence, the figures for `CCCc1noc(CCC(=O)N2CCCC2c2ccsc2)n1` (configuration not stated) were -1.06% and 8.4%.
Taken in the same sequence, the figures for `CC(O)CN1CCN(C(=O)c2ccc(N(C)C)nn2)CC1` (configuration not stated) were -6.65% and -70.5%.
For `Cc1noc(C)c1C(=O)NCc1ccc(N2CCOC(C)C2)nc1` (configuration not stated) the same measures were -1.75% and -60.1%.
Turning to `CN(C)C(CNC(=O)NCCc1cccc(O)c1)c1ccco1` (configuration not stated), the Percent Effect in assay [1] is 2.5%; in assay [2] it was -5.55%.
For `Cc1cc(C2CCCN(C(=O)CN3CCN(C)CC3)C2)n[nH]1` (configuration not stated) the same measures were -0.728% and 13.2%.
Taken in the same sequence, the figures for `Cc1cc(NCc2cc3n(n2)CCCN(C(=O)N(C)C)C3)ncn1` were 0.54% and -3.81%.
For `O=C(Cc1ccsc1)N1CCC(n2nc(-c3ccco3)ccc2=O)CC1` the same measures were -0.938% and 18.8%.
For the compound `Cc1ccc(-c2cc(CNC(=O)N3CCC(CO)CC3)on2)cc1`, the Percent Effect turned out to be 3.99% in assay [1] and 16.1% in assay [2].
For `COc1ccc(CNC2CCN(CCc3ccncc3)CC2)cc1O` the same measures were 5.98% and -49.6%.
Regarding `COc1cc(C(=O)NC(CC(=O)O)c2cccs2)cc(Cl)c1OC` (configuration not stated), the Percent Effect in assay [1] was 3.71%; in assay [2], -19.3%.
Take `CCn1nc2c(cc1=O)CN(CC(=O)Nc1nc(C)c(C)s1)CC2`: the figures for the Percent Effect in assay [1] and in assay [2] were 3.7% and -30.8%, respectively.
`COc1ccccc1OCC(=O)Nc1ncccc1Cl`: the Percent Effect in assay [1] was -0.641%; in assay [2], 1.67%.
In the case of `COCC(=O)N1CCO[C@H]2[C@H](OC)CC[C@@H]21`, the results for the Percent Effect in assay [1] and in assay [2] were 9.03% and 2.73%, respectively.
Taken in the same sequence, the figures for `CN(C)CCNC(=O)c1cnc2c(c1)nc(-c1ccccc1Cl)n2C` were 3.74% and 5.62%.
Taken in the same sequence, the figures for `Cc1noc(CN(Cc2ccc3c(c2)OCO3)Cc2ccc(C)o2)n1` were 13.9% and 29%.
Taken in the same sequence, the figures for `Cn1nnc2c1CCN(Cc1ccccc1)C2COCC1CC1` (configuration not stated) were 2.13% and -19.5%.
For `Cc1cc(CN(C)C(=O)c2ccc(F)cc2Br)no1`, the results for the Percent Effect in assay [1] and in assay [2] were 0.189% and -57%, respectively.
As for `Cc1nn(C)c2c(N3CCN(C(=O)C4CCC4)CC3)ncnc12`, the Percent Effect was -3.19% in assay [1] and -37.9% in assay [2].
Taken in the same sequence, the figures for `CS(=O)(=O)N1CC[C@H]2C[C@@H](C(=O)N3CCOCC3)O[C@@H]2C1` were 2.65% and 5.94%.
For `CN1CCC(c2nnc(CN3CCC(O)CC3)n2C)CC1` the same measures were 10.8% and -2.24%.
As for `CCc1nccn1C1CCCN(C(=O)c2cnn3ccc(C)nc23)C1` (configuration not stated), the Percent Effect amounted to 0.632% in assay [1] and 11.2% in assay [2].
Take `CC(C)NC(=O)c1nnn(-c2cccc(C(F)(F)F)c2)c1N`: the Percent Effect was 0.111% in assay [1] and -1.08% in assay [2].
For the compound `CCOCC1CN(C(=O)N(C)C)Cc2nn(C)cc21` (configuration not stated), the Percent Effect is 7.75% in assay [1] and -4.03% in assay [2].
Take `OCCN1CCOC2(CCCN(c3cccc(F)c3)C2)C1` (configuration not stated): the Percent Effect is -3.25% in assay [1] and -15.9% in assay [2].
Taken in the same sequence, the figures for `CNc1cncc(C2CCCN2Cc2ccccc2OCC(=O)O)n1` (configuration not stated) were 4.48% and 3.64%.
Take `O=C(CCNc1ncccn1)NCCOc1ccc2c(c1)CCC2`: the values for the Percent Effect in assay [1] and in assay [2] were 1.63% and 35.6%, respectively.
